Bioassay records from PubChem BioAssay.
DT40 TDP1 no CPT: qHTS for Inhibitors of human tyrosyl-DNA phosphodiesterase 1 (TDP1): qHTS in cells in absence of CPT. DT40 Tdp1-/- hTDP1 cells, no CPT, ATP luminescence, 48 h. Potency, µM (doses to about 46.2 µM), for inactives: top-dose activity change, negative = growth inhibition, usual class: inhibitors. 15% of 420,000 active; note: potency is the fitted concentration of half-maximal effect; nearly all actives have a fitted effect of over 55% in size
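Cells were dispensed at 400 per well, compounds added by pin tool, plates incubated ≥48 hr at 37 °C, then CellTiter-Glo added for 30 min at room temperature before luminescence reading. Line: DT40 Tdp1-/- complemented with hTDP1; camptothecin omitted.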
DT40 TDP1 CPT: DT40-hTDP1 cell growth loss with CPT | 12% of 420,000 active | Potency, µM (doses to about 46.2 µM), for inactives: top-dose activity change, negative = growth inhibition, most hits filed as inhibitors | chicken DT40 Tdp1-/-;hTDP1 cells + 20 nM CPT, ATP luminescence, 48 h | AID 686979; note: potency is the fitted concentration of half-maximal effect; nearly all actives have a fitted effect of over 55% in size
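Chicken DT40 Tdp1-/- cells stably complemented with human TDP1 were seeded at 400 cells/well in medium containing 20 nM camptothecin, exposed to pin-transferred compounds, and grown at 37 °C for at least 48 hr. Viability was read as ATP luminescence.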
HT1080NT lethal: kills 2HG-producing HT-1080-NT fibrosarcoma cells; HT-1080-NT fibrosarcoma viability, CellTiter-Glo ATP luminescence, 48 h; Potency, µM (doses to about 46.1 µM), without a hit: top-dose activity, negative = less viability, most hits filed as cytotoxic; 1.6% of 360,000 active;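 note: NT is the 2HG producing partner of a matched IDH1 knockdown line; potency is the fitted concentration of half-maximal effect; 0% = DMSO-treated cells and -100% = media-only wells without cells; nearly all actives have a fitted effect of over 55% in size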
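Compounds were tested in concentration-response format on HT-1080-NT cells for 48 hours at 37 degrees C. Cell viability came from CellTiter-Glo luminescence; curves were classified by r2, response magnitude and activity.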
IL-1B inflam inh: inflammasome signaling inhibition, IL-1 beta readout; THP-1 LPS/ATP IL-1B secretion, AlphaLISA, 16 h; hits give low values; activity change, % at 57.5 µM; 4.7% of 360,000 active; in the data active = activity change below about -50%; inconclusive = mostly about -30% to -49%
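Secreted IL-1B measured by AlphaLISA bead assay after 16 h compound exposure of THP-1 cells; compounds (final up to 57.5 uM) added 1 h before LPS (250 ng/mL) and ATP (1.25 mM) stimulation; lower signal means less secretion.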
HT1080 IDH1KD tx: kills HT-1080 cells with IDH1 knockdown; HT-1080 IDH1 knockdown viability, ATP luminescence, 48 h; Potency, µM (doses to about 46.1 µM), for inactives: at the highest dose activity, negative = toxicity, usual class: cytotoxic; 2% of 360,000 active;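 note: potency is the fitted concentration of half-maximal effect; 0% = DMSO wells and -100% = cell-free medium wells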
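CellTiter-Glo luminescence after 48 h compound exposure at 37 degrees C of IDH1-knockdown HT-1080 cells in 5% FBS RPMI. %Activity scaled between DMSO wells and cell-free media wells, with curves fitted and assigned curve classes.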
* = called active by the depositor; ? = inconclusive; nt = not tested or not shown; ! = not confirmed by another sample; [ ] = remark or other dose. An excerpt weighted towards active compounds, which were near 19% of everything screened. Unless noted, calls come from the whole dose curve; as a rule, active = well fitted curve in the direction sought with a large enough effect; inconclusive = small, poorly fitted or top-dose-only effect, or another doubt; inactive = no such curve, though single readings can be large; an effect the other way counts as inactive or inconclusive. Unless noted, % is set by controls: 0 for no effect and ±100 for the full control effect.

SMILES	DT40 TDP1 no CPT	DT40 TDP1 CPT	HT1080NT lethal	IL-1B inflam inh	HT1080 IDH1KD tx
CC(=O)N1c2ccccc2C(=O)C1N(C)c1ccc(C)cc1 (stereo not drawn)	?	2%	-14%	-11	-13%
Cc1ccc2cc(C=O)c(N3CCOCC3)nc2c1C	18µM*	?	-30%	?	?
CCCN1CCN(C(=O)C(NC(=O)c2ccco2)C(C)C)CC1 (stereo not drawn)	-6%	10%	-2%	-9	-5%
COc1ccccc1CC(=O)N(Cc1ccccc1)c1cccc(C)c1	?	?	-1%	-22	-5%
O=[N+]([O-])c1ccc2oc(/C=C/c3ccc(O)cc3)nc2c1	?	-6%	7%	-24	1%
Cc1ccccc1NC(=O)Nc1ccc2c(c1)CCC2	-1%	-1%	0%	-6	-3%
CCOC(=O)C[C@H]1c2cc(F)ccc2S(=O)(=O)N1c1cccc(OC)c1	?	?	-1%	54	-7%
CCC(c1nnnn1-c1ccc2c(c1)OCCO2)N1CCN(c2ccc(F)cc2)CC1 (stereo not drawn)	16µM*	15µM*	-12%	-9	?
C=CCSc1nnc(CC(OC)OC)n1-c1ccccc1	-1%	3%	6%	39	7%
CCCCCNC(=O)C1CCC(Cn2c(=S)[nH]c3ccccc3c2=O)CC1 (stereo not drawn)	-4%	-20%	0%	5	5%
CCCCOC(=O)c1ccc(Nc2nc3ccccc3c3nnc(C)n23)cc1	21µM*	16µM*	nt	nt	nt
O=C(Nc1ccc(N2CCCC2)cc1)c1cc(Cl)ccc1Cl	23µM*	23µM*	?	-3	?
O=C(Nc1ccccc1)c1cc2ccccc2o1	?	-30%	?	-6	?
Cc1ccc(F)cc1CNC(=O)c1sc2ncnc(NCC3CCCO3)c2c1C (stereo not drawn)	-26%	3%	nt	nt	nt
CCOc1ccc2nc(SC3CC(=O)N(c4ccc(OC)cc4OC)C3=O)sc2c1 (stereo not drawn)	3.3µM*	4.6µM*	?	29	?
CN(C)CCNc1ncnc2c1ncn2[C@H]1CN(Cc2cccnc2)C[C@@H](CO)O1	-15%	1%	13%	33	19%
Cc1ccc(CN(Cc2ccco2)C(=O)c2ccc(Cl)cc2)o1	?	-27%	nt	nt	nt
Cc1oc2ccc(OS(C)(=O)=O)cc2c1C(=O)OC(C)C	?	?	-5%	0	-13%
CC[C@](N)(CCC(=O)O)C(=O)O	19µM*!	-2%	nt	nt	nt
CCCc1cc(=O)oc2c(C)c(OCC(=O)c3ccc(N4CCCC4)cc3)ccc12	18µM*	?	12%	6	7%
COc1cc(OC)cc(-c2c(-c3cccs3)c3cc(-c4ccc(OC)c(F)c4)ccc3n2C)c1	18µM*	?	-1%	-3	-4%
O=S(=O)(NCc1cn2ccccc2n1)c1cc(F)ccc1F	2%	9%	7%	-13	-3%
CN(C)CCCN(C(=O)c1ccc(S(=O)(=O)N(C)C2CCCCC2)cc1)c1nc2ccc(F)cc2s1	?	16µM*	?	-98*	?
C#Cc1ccc([C@H]2C=C(C(=O)N3CCN(Cc4ccc5c(c4)OCO5)CC3)O[C@@H](OCC)[C@@H]2CCCO)cc1	?	?	-7%	-50*	-14%
C=CCNC(=O)COC(=O)c1ccc(Sc2nncn2C)c([N+](=O)[O-])c1	3%	-14%	-3%	-20	-10%
SMILES	DT40 TDP1 no CPT	DT40 TDP1 CPT	HT1080NT lethal	IL-1B inflam inh	HT1080 IDH1KD tx
Cc1[nH]c2ccccc2c1C(=O)COC(=O)C1CC(O)CN1S(=O)(=O)c1ccc(Cl)cc1 (stereo not drawn)	?	?	-27%	-76*	?
OCCNc1ncnc2c1cnn2Cc1ccccc1	7%	-9%	-3%	-14	4%
O=C(c1ccc(S(=O)(=O)Cc2ccccc2F)c([N+](=O)[O-])c1)N1CCCC1	?	18µM*	?	-103*	?
O=C(NNc1ccccc1Br)C(O)(c1cccc(C(F)(F)F)c1)c1cccc(C(F)(F)F)c1	15µM*	29µM*	21µM*	-59*	?
COc1ccccc1N1CCN(C(=O)c2cc(S(=O)(=O)N3CCCCC3)ccc2C)CC1	?	?	-17%	22	-4%
Cc1cc(C)n(Cc2ccc(C(=O)N/N=C/c3ccc(-c4ccc([N+](=O)[O-])cc4)o3)o2)n1	10µM*	?	?	-1	?
CCOc1cccc(C2c3c(oc4ccc(F)cc4c3=O)C(=O)N2CCc2ccc(OC)cc2)c1 (stereo not drawn)	?	5.2µM*	nt	nt	nt
CCN1CCN(CCCN(Cc2ccco2)C(=S)Nc2ccc(Cl)c(C)c2)CC1	?	-15%	-23%	-13	-17%
N=c1n(CCN2CCOCC2)c2ccccc2n1CC(=O)c1ccc(Cl)c(Cl)c1	18µM*	?	-23%	-7	?
Cc1ccc(-n2c(-c3ccccc3)nsc2=NC#N)cc1	?	13µM*	nt	nt	nt
CCOC(=O)c1c(N)n(C2CC(C)(C)NC(C)(C)C2)c2nc3ccccc3nc12	-27%	?	?	-65*	?
CCN1CC(CNCc2cn(-c3ccc(OC)cc3)nc2-c2ccccc2Cl)CC1=O (stereo not drawn)	?	?	-22%	-51*	1%
Cc1noc(C)c1C(=O)OCC(=O)NCc1ccc(Cl)cc1	-21%	5%	13%	11	0%
CCOC(=O)N1CCN(C(=O)C(NC(=O)c2ccc(CC)cc2)C(C)C)CC1 (stereo not drawn)	5.8µM*	8.2µM*	-6%	-19	11%
O=C(N[C@@H]1C[C@H]2CC[C@@H]1C2)c1ccco1	-15%	14%	11%	-6	1%
COc1ccc(CCN2C(=O)N(c3cccc(C)c3)C(=O)C2CC(=O)Nc2ccccc2)cc1OC (stereo not drawn)	?	23µM*	nt	nt	nt
COc1cc(-c2ccc(N3C(c4ccsc4)=Cc4ccccc4C3CC(C)=O)cc2)cc(OC)c1OC (stereo not drawn)	?	?	0%	0	12%
CCOC(=O)N1CCN(Cc2ccc3c(c2)CN(C(=O)c2cc(-c4ccccc4)on2)CCO3)CC1	21µM*	-6%[9.04 µM]	nt	nt	nt
Oc1ccc2ccccc2c1/C=N/Nc1nnc(-c2ncc[nH]2)c2ccccc12	5.2µM*	5.2µM*	5.8µM*	69	5.2µM*
Cc1cc(C)cc(NC(=O)N2CCC(C(N)=O)(N3CCCCC3)CC2)c1	-7%	-11%	nt	nt	nt
Cc1cc(OCC(=O)Nc2cccc(S(=O)(=O)NC3=NCCCCC3)c2)ccc1Cl	2.6µM*	?	-6%	?	-2%
CC(C)CCNC(=O)COc1ccc2c(c1)C(=O)CC(C)(C)O2	?	-25%	-2%	17	2%
CCCn1cnnc1CNC(=O)C1CCC(=O)N(CCc2ccc(OC)cc2)C1 (stereo not drawn)	19%	1%	5%	8	11%
O=C(Oc1cccc2cccnc12)c1ccco1	21µM*	?	-21%	34	-15%
COc1ccccc1NS(=O)(=O)c1ccc(C(=O)NCC2(N(C)C)CCCCC2)cc1	?	-19%	4%	-2	8%
Cc1cc(C)c2ccc3c(C)c(C)nc3c2[nH]1	21µM*	?	?	-1	?
